Measured values as given in PubChem BioAssay (NCATS).
“And” between values parts separate entries of the source, which are not always exact repeats. Equal values may be shown once. Inconclusive results are not listed. The source made the active and inactive calls. Unless noted, no rule for the calls is given here.

Key:
[1] = qHTS Assay for Identifying Gametocytocidal Compounds (AID 743244; active = well fitted curve in the direction sought with a large enough effect; also: potency is read from the fitted curve at half-maximal effect;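 as to max response: % is scaled to controls: 0 for no effect and ±100 for the full control effect; actives lower the fluorescent signal which means gametocytes are killed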); conditions: P. falciparum 3D7 stage III-V gametocytes, alamarBlue, 72 h; max response: stronger effect = lower value
Summary of the method: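 Viability read-out was resazurin reduction (alamarBlue, 24 h) measured at Ex 525/Em 598 nm. Beforehand, late-stage (III-V) 3D7 P. falciparum gametocytes at 20,000 cells/well were incubated with compound 72 h at 37C under 5% CO2.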

[2] = qHTS profiling for inhibitors of Plasmodium falciparum (3D7) proliferation (AID 743322);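 also: infected erythrocytes exposed to compound for 72 h before lysis; 100% = DMSO vehicle wells and 0% = 0.29 µM artemisinin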; conditions: P. falciparum 3D7 proliferation; at 28.7 µM (top of the series) unless noted
Summary of the method: (§1)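 Parasite DNA was quantified by SYBR Green I fluorescence (ex 485, em 535 nm) after overnight lysis in saponin/Triton buffer at room temperature. Cultures at 0.3% parasitemia and 2.5% hematocrit were first exposed to compound for 72 h at 37 C; signals were normalised to artemisinin (0.29 uM) and vehicle wells.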

[3] = qHTS profiling for inhibitors of Plasmodium falciparum (DD2) proliferation (AID 743323); conditions: lower = more inhibition; at 28.7 µM (top of the series) unless noted
Summary of the method: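 1536-well qHTS; infected RBCs 0.3% parasitemia/2.5% Hct final; cpd 72 h 37 C 5% CO2; lysis buffer + SYBR Green I, o/n RT dark; FI 485/535; norm. to 0.29 uM artemisinin and DMSO, plate-stack corrected.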

[4] = qHTS profiling of the MIPE4 collection as inhibitors of Plasmodium falciparum (3D7) proliferation (AID 743344);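 also: scaled between DMSO vehicle wells and 0.29 µM artemisinin as full inhibition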; conditions: P. falciparum 3D7 in erythrocytes, SYBR Green DNA fluorescence, 72 h; at 28.5 µM (top of the series) unless noted
Summary of the method: as §1

[5] = qHTS profiling of the MIPE4 collection as inhibitors of Plasmodium falciparum (DD2) proliferation (AID 743345); conditions: P. falciparum Dd2 in erythrocytes, SYBR Green DNA, 72 h; at 28.5 µM (top of the series) unless noted
Summary of the method: as §1

[6] = qHTS profiling of the MIPE4 collection as inhibitors of Plasmodium falciparum (DD2) proliferation (Rep 2) (AID 743346); conditions: P. falciparum Dd2 in erythrocytes, SYBR Green DNA, 72 h; at 28.5 µM (top of the series) unless noted
Summary of the method: as §1

[7] = qHTS profiling of the MIPE4 collection as inhibitors of Plasmodium falciparum (HB3) proliferation (AID 743347);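 also: plate controls were DMSO vehicle wells for no effect and artemisinin wells for full effect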; conditions: P. falciparum HB3 in erythrocytes, SYBR Green DNA, 72 h; at 28.5 µM (top of the series) unless noted
Summary of the method: as §1

| Structure (SMILES) | max response [1] | remaining parasite growth % (stronger effect = lower value) [2] | activity, percent of control [3] | parasite growth, % of DMSO control [4] | parasite growth remaining, % of DMSO control (lower = more inhibition) [5] | parasite growth, % of control (lower = inhibition) [6] | growth, % of control [7] | Potency [1] |
| --- | --- | --- | --- | --- | --- | --- | --- | --- |
| CN(C(=O)c1ccc(F)cc1C(F)(F)F)C1CCN(c2nnc(-c3ccnn3C)c3ccccc23)CC1 | 1.04% (inactive) | 59.4% | 71.6% | 16.1% | 61.1% | 45.1% | 21.1% | – |
| CCn1c(-c2nonc2N)nc2c(C#CC(C)(C)O)ncc(OC[C@H]3CCCNC3)c21 | – | 5.66% | 2.74% | 5.72% | 11.8% | 13.9% | 3.2% | 23.5 µM (active) |
| Oc1ccc(C2CNCCc3c2cc(O)c(O)c3Cl)cc1 (configuration not stated) | 2.69% (inactive) and -7.1% (inactive) | – | – | 6.63% | 65.8% | 14.2% | 7.76% | – |
| COc1ccc(CC2=NN3C([C@@H](CCc4ccccc4)[C@@H](C)O)=NC(C)C3C(=O)N2)cc1OC (some centres not stated) | -6.02% (inactive) | 71.5% | 64.6% | 87.2% | 99.9% | 46.9% | 82% | – |
| CN1CCN(CCCN2c3ccccc3Sc3ccc(C(F)(F)F)cc32)CC1 | – | – | – | 108% | 97.5% | 101% | 83% | 3.16 µM (active) |
| C1COC(NC(C2CC2)C2CC2)=N1 | 8.63% (inactive) and 12.8% (inactive) | – | – | 72.7% | 88.7% | 67.2% | 82.6% | – |
| CNCc1ccc(-c2[nH]c3cc(F)cc4c3c2CCNC4=O)cc1 | – | 28.7% | 77.5% | 47.4% | 85% | 51.1% | 18.7% | 29.6 µM (active) |
| O=C(C=Cc1ccc(/C=C/C(=O)Nc2ccc(C3=NCCN3)cc2)cc1)Nc1ccc(C2=NCCN2)cc1 | 6.08% (inactive) | 15.9% | 27.3% | 25.9% | 39% | 40.5% | 54.9% | – |
| Cc1cc([C@@H](C)Nc2ccccc2C(=O)O)c2nc(N3CCOCC3)cc(=O)n2c1 | -4.48% (inactive) | 50.6% | 29.8% | 5.01% [at 57.5 µM] | 16.9% [at 57.5 µM] | 7.39% [at 57.5 µM] | 3.82% [at 57.5 µM] | – |
| O=C(NOC[C@H](O)CO)c1ccc(F)c(F)c1Nc1ccc(I)cc1F | 24.9% (inactive) | 106% | 98.3% | 86.4% | 102% | 95.7% | 97.2% | – |
| Nc1nc2c(ncn2COCCO)c(=O)[nH]1 | 17.4% (inactive) and 18.4% (inactive) | – | – | 96.7% | 97.6% | 124% | 99.6% | – |
| NCCCC(N)(C(=O)O)C(F)F (configuration not stated) | 5.66% (inactive) and 8.03% (inactive) | – | – | 98% | 95.9% | 157% | 107% | – |
| OC(CCN1CCCCC1)(c1ccccc1)C1CC2C=CC1C2 (configuration not stated) | -9.9% (inactive) | – | – | 38.1% | 75.2% | 44.2% | 35.8% | – |
| Nc1ccc(S(=O)(=O)Nc2ccnn2-c2ccccc2)cc1 | 9.56% (inactive) and 18.4% (inactive) | – | – | 93.3% | 103% | 86.8% | 94.4% | – |
| CCC(C)(C)C(=O)O[C@H]1C[C@@H](C)C=C2C=C[C@H](C)[C@H](CC[C@@H]3C[C@@H](O)CC(=O)O3)[C@H]21 | 5.81% (inactive) | 116% [at 9.63 µM] | 96.4% [at 9.63 µM] | 6.94% | 42% | 13.8% | 3.36% | – |
| COc1ccc(C2=N[C@H](c3ccc(Cl)cc3)[C@H](c3ccc(Cl)cc3)N2C(=O)N2CCNC(=O)C2)c(OC(C)C)c1 | 18.2% (inactive) | 52.3% | 50.5% | 17.5% | 54.6% | 11.8% | 12.4% | – |
| CCOC(=O)C1=C[C@]2(CC)CCCN3CCc4c(n1c1ccccc41)[C@@H]32 | -1.66% (inactive) | – | – | 5.46% and 17.8% | 8.67% and 83.7% | 35.2% and 34.2% | 10% and 13.6% | – |
| O=C1CCc2cc(OCCCCc3nnnn3C3CCCCC3)ccc2N1 | 16.8% (inactive) and 6.18% (inactive) | – | – | 90.8% | 99.1% | 115% | 104% | – |
| CCCc1nn(C)c2c(=O)[nH]c(-c3cc(S(=O)(=O)N4CCN(C)CC4)ccc3OCC)nc12 | 18.4% (inactive) | 98.3% | 102% | 21.3% | 17.2% | 51.4% | 24.6% | – |
| Fc1ccc(Cl)cc1-c1nc(Nc2ccncc2)c2nccnc2n1 | -14.2% (inactive) | 5.45% | 25.3% | 22.1% | 37% | 30.8% | 8.98% | – |
| Cc1ccc(N(CC2=NCCN2)c2cccc(O)c2)cc1 | 9.03% (inactive) | – | – | 69.6% | 92.8% | 57% | 95.9% | – |
